Six1-Eya2 inh = inhibitors of human Six1/Eya2 interaction. Q15475+O00167. AlphaScreen GST-Six1/His-Eya2 binding, biochemical; stronger effect = lower value. activity change, % (concentration not given with the values). 360,000 compounds, 0.56% hits. AID 651725; in the data active means activity change below about -65%; inconclusive means mostly about -30% to -63%
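Six1/Eya2 binding was read as AlphaScreen signal after compounds were pinned into GST-Six1 plus His-tagged Eya2 (5X stock 250/500 nM) in pH 8.0 Tris/NaCl/TCEP buffer, beads added, then incubated 1 h, 37 C, dark.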
CtBP-E1A blk = blocks the CtBP interaction with E1A. 340,000 compounds, 0.49% hits. AlphaScreen GST-E1A/His-CtBP binding, 1536-well; stronger effect = lower value. activity change, % (test concentration not listed). AID 651724; in the data active means activity change below about -65%; inconclusive means mostly about -30% to -63%
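AlphaScreen with 125 nM GST-E1A and 125 nM His-CtBP (5X stocks) in Tris pH 8.0, 300 mM NaCl, BSA, Tween 20, TCEP. Compounds preincubated 2 h at 37 deg C, then glutathione donor/nickel acceptor beads added for 1 h at 37 deg C in dark.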
DT40 TDP1 no CPT = qHTS for Inhibitors of human tyrosyl-DNA phosphodiesterase 1 (TDP1): qHTS in cells in absence of CPT; DT40 Tdp1-/- hTDP1 cells, no CPT, ATP luminescence, 48 h; Potency, µM (series often up to 46.2 µM), without a hit: top-dose activity change, negative = growth inhibition, usual class: inhibitors; 420,000 compounds, 15% hits; further: potency means the concentration at half of the fitted maximal effect; nearly all actives have a fitted effect of over 55% in size
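Stably hTDP1-transfected Tdp1-null chicken DT40 cells were treated with library compounds minus camptothecin and grown for at least 48 hr at 37 °C, after which cellular ATP was quantified by luminescence.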
TDP1 cell CPT = growth inhibition of DT40 Tdp1-/-;hTDP1 cells with camptothecin (screen for TDP1 inhibitors); chicken DT40 Tdp1-/-;hTDP1 cells + 20 nM CPT, ATP luminescence, 48 h; Potency, µM (top dose mostly 46.2 µM), inactives show at the top dose activity change, negative = growth inhibition, most hits filed as inhibitors; 420,000 compounds, 12% hits; AID 686979; further: potency means the concentration at half of the fitted maximal effect; nearly all actives have a fitted effect of over 55% in size
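Chicken DT40 Tdp1-/- cells complemented with human TDP1, 400 cells/well, exposed to compounds plus 20 nM camptothecin for at least 48 h at 37 C; viability read as ATP content by CellTiter-Glo luminescence.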
IL-1B inflam inh = blocks inflammasome-driven IL-1 beta release. THP-1 LPS/ATP IL-1B secretion, AlphaLISA, 16 h; stronger effect = lower value. activity change, % at 57.5 µM. 360,000 compounds, 4.7% hits. AID 743279; in the data active means activity change below about -50%; inconclusive means mostly about -30% to -49%
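THP-1 cells pretreated 1 hr with compounds (up to 57.5 uM final), then stimulated with LPS (250 ng/mL final) plus ATP (1.25 mM final); secreted IL-1B measured by AlphaLISA after 16 hr, decreased signal indicating inhibition.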
TDP1 inh = TDP1 (human) enzyme inhibition; recombinant TDP1, AlphaScreen DNA substrate cleavage; 350,000 compounds, 0.28% hits; Potency, µM (highest dose often 130 µM), without a hit: at the top dose activity change, negative = inhibition, actives largely listed as inhibitors; Q9NUW8; further: potency means the concentration at half of the fitted maximal effect; nearly all actives have a fitted effect of over 40% in size
Target sequence (Q9NUW8 whole entry, looked up): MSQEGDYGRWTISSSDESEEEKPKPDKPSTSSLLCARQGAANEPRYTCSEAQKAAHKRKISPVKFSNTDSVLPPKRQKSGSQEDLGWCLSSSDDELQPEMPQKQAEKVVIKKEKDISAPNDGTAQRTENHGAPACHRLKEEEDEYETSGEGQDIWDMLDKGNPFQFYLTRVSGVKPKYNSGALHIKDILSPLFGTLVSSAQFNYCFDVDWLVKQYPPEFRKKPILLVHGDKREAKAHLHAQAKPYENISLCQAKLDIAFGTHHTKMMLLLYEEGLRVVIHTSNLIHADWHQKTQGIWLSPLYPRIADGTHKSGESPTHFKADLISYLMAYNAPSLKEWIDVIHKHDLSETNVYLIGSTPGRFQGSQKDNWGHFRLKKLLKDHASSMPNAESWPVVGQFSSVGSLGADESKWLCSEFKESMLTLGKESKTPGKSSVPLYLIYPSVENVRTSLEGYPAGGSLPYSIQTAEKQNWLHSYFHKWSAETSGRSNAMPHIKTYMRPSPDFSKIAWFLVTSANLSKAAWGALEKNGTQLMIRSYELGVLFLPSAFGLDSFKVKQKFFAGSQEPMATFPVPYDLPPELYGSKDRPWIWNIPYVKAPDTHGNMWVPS
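Compounds were preincubated with Tdp1 (1 nM final) for 15 min at room temperature before substrate (15 nM final) started a 5 min reaction; beads (10 ug/ml final) were then added for 10 min before AlphaScreen detection.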
* = called active by the depositor; ? = inconclusive; nt = no result given; [ ] = dose if it differs, or a comment. In the library only some 18% were active in any assay of this set; here they are far more common. Unless noted, the call rests on the fitted dose curve; in most records, active means well fitted curve in the direction sought with a large enough effect; inconclusive means small, poorly fitted or top-dose-only effect, or another doubt; inactive means no such curve, though single readings can be large; an effect the other way counts as inactive or inconclusive. On the % scale 0 is the no-effect control and ±100 the full control effect.

SMILES	Six1-Eya2 inh	CtBP-E1A blk	DT40 TDP1 no CPT	TDP1 cell CPT	IL-1B inflam inh	TDP1 inh
COc1cc(N2C(=O)CSC23C(=O)N(Cc2ccc(C)cc2)c2ccccc23)cc(OC)c1OC (configuration not stated)	nt	nt	nt	nt	nt	-3%
CCc1ccc(-n2c(=O)c3sc4ccccc4c3n(CC(=O)N(CC)Cc3ccccc3)c2=O)cc1	nt	nt	18µM*	18µM*	nt	4%
CN(C)S(=O)(=O)N1CCC(Oc2ccc(C(=O)N3CCCCCCC3)cc2)CC1	7	5	16µM*	16µM*	0	7%
COc1ccc(-c2cc(C(F)(F)F)nc(SCCC(=O)N3CCN4CCCC4C3)n2)cc1 (configuration not stated)	13	-5	26µM*	?	-15	0%
COc1cccc(-c2cnc3c(NC(C)=O)cc(-c4cccc(C(=O)NCCO)c4)cn23)c1	-20	-26	?	16µM*	-10	nt
COC(=O)c1ccccc1NC(=S)NC(=O)COc1ccccc1	3	6	?	-18%	23	1%
CCOC(=O)C(=CNc1nc(-c2ccccc2)c(C(=O)Nc2ccc(-c3ccccc3)cc2)s1)C(=O)OCC	4	4	?	16µM*	57	2%
CN(C)c1ccc(NC(=O)Nc2ccc3snnc3c2)cc1	-23	-15	-15%	-1%	-22	4%
CCOC(=O)Cn1c(=O)n(Cc2ccc(C)cc2)c(=O)c2cccnc21	17	nt	?	-13%	-2	nt
O=C(CNC(c1ccccc1)c1ccccc1)Nc1ccccc1-c1ccccc1	3	3	18µM*	?	16	-3%
Cc1sc2nc3c(SC(C)C(=O)O)cc(C(=O)c4ccccc4O)cn3c(=O)c2c1C (configuration not stated)	-20	7	2%	-3%	?	4%
COc1ccc(C2=NOC(Cn3nc(C(=O)NCC4CC4)cc3-c3ccccc3)C2)cc1 (configuration not stated)	-12	0	?	21µM*	5	0%
Cc1ccc(-n2nc3c(=O)n(CCCC(=O)NCc4ccco4)nc(C)c3c2C)cc1	4	-1	-13%	?	-8	4%
O=C(CN1C(=O)S/C(=C\c2ccc(Cl)cc2)C1=O)NC1C=CS(=O)(=O)C1 (configuration not stated)	1	11	?	5.2µM*	-69*	-5%
CCC1CN(C(=O)N2CCC(C(=O)NCCc3ccccc3)CC2)c2ccccc2O1 (configuration not stated)	0	3	8.2µM*	?	10	0%
COc1ccc([C@H]2/C=C\CN(Cc3ccc(N(C)C)cc3)[C@@H](C)C(=O)N2Cc2ccc(F)cc2)cc1	?	-65*	?	?	3	nt
CN(C)c1ccc(-c2csc(C(O)c3ccc(F)cc3)n2)cc1 (configuration not stated)	?	?	?	?	-19	nt
Cc1[nH]nc2c1C(C(C)C)C(C#N)=C(N)O2 (configuration not stated)	0	1	?	?	-87*	-2%
COCCCNC(=O)c1cccc2c(-c3cccc(C(N)=O)c3)coc12	-26	-20	13µM*	?	20	nt
CC1CCN(C(=O)CSc2nnc(Cc3cccn3C)n2CCc2ccccc2)CC1	-1	-5	?	16µM*	?	3%
COCCCNC(=O)c1cc2c(-c3cccc(OC)c3)nn(C)c2s1	-27	?	?	?	-2	5%
COc1cc(C(=O)Nc2cc(OC)c(OC)c(OC)c2)ccc1OCc1c(C)noc1C	-11	0	?	?	-8	2%
CCOC(=O)c1sc(NC(=O)c2ccc(S(=O)(=O)N3CCCCCC3)cc2)nc1-c1ccccc1	0	-3	1µM*	?	10	0%
CCOC(=O)N1CCC(NC(=O)C2CCCN(Cc3nc(-c4ccc(CC)cc4)oc3C)C2)CC1 (configuration not stated)	-2	-16	1.5µM*	2.9µM*	-9	2%
O=C(/C=C/c1ccccc1)Oc1cccc(C(=S)N2CCOCC2)c1	-69*	-5	-10%	-22%	-9	5%
SMILES	Six1-Eya2 inh	CtBP-E1A blk	DT40 TDP1 no CPT	TDP1 cell CPT	IL-1B inflam inh	TDP1 inh
CCSc1ncc(Cl)c(C(=O)Nc2ccc(S(=O)(=O)Nc3nccc(C)n3)cc2)n1	nt	nt	?	-28%	nt	2%
CCc1nc2ccc(C(=O)NCC3CCCCC3)cn2c1N(C)Cc1ccc(OC)cc1	-9	-1	?	?	?	nt
Cc1ccc([C@H]2N[C@]3(CCCN(CC4CCCCC4)C3=O)[C@H]3C(=O)N(C)C(=O)[C@@H]23)cc1	-10	-4	-27%	?	-15	nt
Cc1ccc(-c2nc(SCC(=O)c3c(N)n(C4CC4)c(=O)[nH]c3=O)n[nH]2)cc1	2	nt	-20%	-9%	38	0%
CC(=O)C1=C(C)OC(N)=C(C#N)C1c1cccc([N+](=O)[O-])c1 (configuration not stated)	-5	nt	?	?	5	2%
Cc1cc(C)c(NC(=O)Cn2nc(-c3ccccc3)nc2-c2ccccc2)c(C)c1	5	-2	?	?	5	-3%
CCN(CC)S(=O)(=O)c1cc(NC(=O)CN2CCN(c3ccccn3)CC2)ccc1C	-3	nt	23µM*	13µM*	21	6%
COc1ccc(NC(=O)C(CC(C)C)NC(=O)C2CCC(C)CC2)c(OC)c1 (configuration not stated)	-17	0	?	15µM*	?	6%
CCN(CC)CCCC(C)NC(=O)c1c(NC(=O)c2ccccc2)sc2c1CCCC2 (configuration not stated)	-3	-3	?	18µM*	nt	nt
O=C(c1ccc2c(=O)n(C3CCCC3)c(=S)[nH]c2c1)N1CCCCCC1	-5	-13	13µM*	15µM*	2	3%
Cc1csc(=O)n1CCC(=O)OCC(=O)Nc1ccc(C(N)=O)cc1	-4	8	0%	-9%	7	-13%
O=[N+]([O-])c1ccc(N/N=C/c2cn(Cc3ccc(F)cc3)c3ccccc23)nc1	0	-1	?	?	46	3%
COc1ccc(NS(=O)(=O)NC(=O)c2c(C)n(C)c3ccccc23)cc1	-1	-1	22%	-3%	33	6%
